This is a sample that favours compounds with a hit; in the whole collection about 7.6% have one here.
Cy5 interf NS3h = Cy5 fluorescence quenchers or enhancers, artefact control for HCV NS3 helicase inhibitor project, biochemical, ChemBridge library, Cy5 readout; Cy5-dT15 DNA with NS3h, fluorescence interference; actives lie on both sides; signal over control mean, under 1 quenches; fluorescence interference ratio at 100 µM; actives 6% (n = 16,000);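 active = compound fluorescence over control fluorescence at most 0.8, a quencher, or at least a set upper limit, an enhancer; inactive = ratio between 0.8 and the set upper limit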
HCV NS3h FP = HCV NS3 helicase inhibitors, primary screen, biochemical, fluorescence polarization, ChemBridge library | Hepatitis C virus NS3 helicase | NS3h Cy5-dT15 DNA binding | inhibition, % at 100 µM | actives 1.6% (n = 16,000);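 active = inhibition above the average over every tested compound plus 3 SD, cut at about 40% in these data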
Numbers stand for hits; - = inactive.

SMILES	Cy5 interf NS3h	HCV NS3h FP
O=C(Nc1ccc(Cl)c(Cl)c1)C1C2CCC3C(CCC21)C3(Cl)Cl (stereo not drawn)	-	-
C=CCn1c(-c2ccccc2)c(NC(=O)c2ccco2)sc1=Nc1ccc(Br)cc1	-	-
COC(=O)c1c(C)oc2ccc(OCc3ccc([N+](=O)[O-])cc3)cc12	-	-
COc1ccc(N=C2C(=O)Nc3ccc(C)c(Br)c32)cc1	0.659	-
O=C(NC1CCCCC1)C12CC3CCC(CC(C3)C1)C2	1.2	-
COc1ccccc1N1CCN(/N=C\c2cccc(C)c2)CC1	-	-
COC(=O)c1c(C)oc2cc(Br)c(OC(=O)c3ccc([N+](=O)[O-])cc3)cc12	-	-
CCOC(=O)C1(C)C(Br)=C(O)C(=O)N1c1ccccc1 (stereo not drawn)	-	-
Cc1ccccc1NC1(c2ccccc2Cl)C(=O)c2ccccc2C1=O	0.74	-
Cc1ccc2oc(-c3ccc(NC(=O)Cc4ccccc4)cc3O)nc2c1	-	-
CC(=O)Nc1nc(C)c(-c2csc(Nc3ncccn3)n2)s1	0.514	-
CCOC(=O)c1c(NC(=S)Nc2ccc(OC)cc2)sc2c1CCCCC2	-	-
O=C(CC1(O)C(=O)Nc2ccccc21)c1ccco1 (stereo not drawn)	0.78	-
CCOC(=O)c1c(NC(=O)Cn2nc(C(F)(F)F)cc2C)sc2c1CCC(C)C2 (stereo not drawn)	-	-
O=C(CCN1C(=O)c2ccccc2C1=O)NCc1ccccn1	-	-
COC(=O)c1ccccc1NS(=O)(=O)c1ccc(NC(C)=O)cc1	-	-
O=C(O)CCCN1C(=O)/C(=C/c2ccc3c(c2)OCO3)SC1=S	-	-
O=C(COc1ccc(Cl)cc1)Nc1ccccc1	-	-
CC1(C)CC(=O)C=C(Nc2ccccc2C#N)C1	-	-
O=C(CCC(=O)OCC(F)(F)C(F)F)Nc1nc2ccccc2s1	0.71	-
COc1ccc(OC)c(CN2CCN(Cc3ccc(OC)c(Br)c3)CC2)c1	-	-
Cc1ccc(N2C(=O)/C(=C/C=C/c3ccccc3)C(=O)NC2=S)cc1	0.72	-
CCOC(=O)c1ccccc1NC(=O)CN(c1ccc(C)cc1)S(C)(=O)=O	-	42
CCc1ccccc1NC(=O)CC1S/C(=N/N=C(C)\C=C\c2ccc(OC)cc2)NC1=O (stereo not drawn)	1.21	-
COc1ccccc1/C=C1/SC(=O)N(CNc2cccc([N+](=O)[O-])c2)C1=O	-	-
SMILES	Cy5 interf NS3h	HCV NS3h FP
COc1cc(/C=C2/C(=O)NN(c3ccc(Cl)cc3)C2=O)cc(Br)c1O	0.77	-
O=C(Nc1ccc(Oc2ccccc2)cc1)C(F)(F)F	0.783	-
O=[N+]([O-])c1ccccc1NC(=NS(=O)(=O)c1ccc(Cl)cc1)c1ccccc1	0.69	-
Cn1c(CC(O)(c2ccccc2)c2ccccc2)nc2ccccc21	-	-
CCC(C(=O)Nc1cccc(C)c1)c1ccccc1 (stereo not drawn)	-	-
Nc1sc2c(c1C(=O)Nc1ccc(Cl)cc1)CCCC2	-	-
Cc1ccc(N2C(=O)C3C4CCC(O4)C3C2=O)nc1 (stereo not drawn)	-	-
COC(=O)c1c(C)oc2ccc(OCc3c(F)cccc3Cl)cc12	-	-
O=C(c1ccco1)N1CCN(CCN2C(=O)c3cccc4cccc(c34)C2=O)CC1	-	-
COc1ccc(/C=C/C(=O)N2CCOCC2)cc1OC	0.63	-
COc1ccc(/C=C/C(=O)N(C(C)C)C(C)C)cc1Br	-	-
CC(C)CC(NC(=O)c1ccco1)C(=O)O (stereo not drawn)	-	-
COc1ccc(/C=C/C(=O)N2CCCCCC2)cc1Br	-	-
O=C(COc1ccccc1[N+](=O)[O-])Nc1ccc2oc(-c3cc(Br)ccc3Cl)nc2c1	1.2	-
Cc1cc(/C=C2\C(=O)NC(=S)N(c3ccc(Br)cc3)C2=O)c(C)n1C	-	-
COC(=O)c1ccc(NC(=S)NC(=O)c2ccc(OC)cc2)cc1	-	-
O=C(Cc1ccccc1)Nc1ccc(-c2nc3ccccc3s2)c(O)c1	1.2	-
Cc1cc(/C=C2\C(=O)NC(=O)N(c3ccc(Cl)cc3)C2=O)c(C)n1-c1cccnc1	-	-
Cc1cc(C=C2C(=O)N(C)C(=O)N(C)C2=O)c(C)n1C	-	-
CCc1ccc(-c2nc3cc(NC(=O)COc4ccccc4[N+](=O)[O-])ccc3o2)cc1	-	-
CCCN1C(=O)c2ccccc2NC1c1ccc(Cl)cc1Cl (stereo not drawn)	-	-
Cc1ccc(C(=O)NC(NC(=S)Nc2cc(C)ccc2C)C(Cl)(Cl)Cl)cc1 (stereo not drawn)	0.64	-
O=C(Nc1ccc(F)cc1F)c1nn2c(c1Cl)NC(c1cccs1)CC2C(F)(F)F (stereo not drawn)	0.74	-
CCOc1cc(C=C2C(=O)NC(=O)NC2=O)ccc1OCCOc1ccccc1C	-	-
O=C(c1ccc(Cl)c(Cl)c1)N1CCN(c2ccc([N+](=O)[O-])c(N3CCOCC3)c2)CC1	0.65	-
SMILES	Cy5 interf NS3h	HCV NS3h FP
CCOC(=O)COc1ccc(/C=C2\C(=O)NN(c3ccc(Cl)c(Cl)c3)C2=O)cc1OC	0.8	-
O=C(COc1cccc2ccccc12)NCc1ccco1	-	-
COc1ccc(NC(=O)c2ccccc2Cl)cc1Cl	-	-
COC(=O)C1=C(N)Oc2n[nH]c(C)c2C1c1ccc(Br)cc1 (stereo not drawn)	-	-
CCOc1cccc(C(=O)Nc2ccc3nn(-c4ccc(F)cc4)nc3c2)c1	-	-
Cc1cc(=O)n2c([nH]c3ccccc32)c1C(=O)O	0.79	-
COc1ccc(Cl)cc1NC(=O)c1nn2c(c1Cl)NC(c1cccs1)CC2C(F)(F)F (stereo not drawn)	-	-
CCOc1cc(C=C2C(=O)NC(=O)NC2=O)ccc1OCc1ccc(Cl)cc1	0.4	-
CCCC(O)=C1C(=O)CC(C)(C)CC1=Nc1ccc(C)c(C)c1	-	-
O=C(Nc1ccc(Br)cc1)C1CCCN1S(=O)(=O)c1ccc(Cl)cc1 (stereo not drawn)	-	-
COc1ccc(N2C(=O)C(O)=C(C(=O)/C=C/c3ccccc3)C2c2ccc(Cl)cc2)cc1 (stereo not drawn)	-	-
O=C(NCCN1CCN(Cc2ccccc2)CC1)C(=O)Nc1ccc(Cl)cc1	-	-
O=C(Nc1ccc(NC(=O)c2ccc(-c3ccc([N+](=O)[O-])cc3)o2)cc1)c1ccco1	0.67	-
O=C(Nc1ccccc1)Nc1nnc(SCc2ccccc2F)s1	1.2	-
O=C(Nc1ccc(N2CCOCC2)cc1)c1cccc(Cl)c1Cl	0.67	-
Cc1c(Cl)cccc1NC(=O)c1cc2nc(-c3cccs3)cc(C(F)(F)F)n2n1	-	-
CC(NC(c1ccccc1)(c1ccccc1)c1ccccc1)C(=O)O (stereo not drawn)	0.61	-
O=C(NCCCN1CCOCC1)c1cccc(Cl)c1	0.75	-
COc1ccc(N=Cc2ccc(O)c(OC)c2)cc1	0.8	-

Compound activity deposited in PubChem by Milwaukee Institute for Drug Discovery.
